Screens (PubChem BioAssay)
TRb SRC2 PPI: qHTS for Inhibitors of the Interaction of Thyroid Hormone Receptor and Steroid Receptor Coregulator 2; 280,000 tested, 0.065% active; TRbeta-SRC2 peptide binding, fluorescence polarization; receptor liganded with 1 µM T3; Thyroid hormone receptor beta (Homo sapiens), P10828; Potency, µM (series often up to 106 µM), without a hit: at the highest dose activity change, negative = inhibition, actives largely listed as inhibitors;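 also: plate controls were bound peptide for no effect and peptide without receptor for full effect; nearly all actives have a fitted effect of over 50% in size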
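Binding of a 20-amino-acid Texas Red SRC2 peptide (20 nM) to TRb ligand-binding domain (0.6 uM) with agonist T3 at 1 uM was followed by fluorescence polarization after a 5 hr room-temperature incubation.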
RECQ1 helicase: qHTS Assay for Inhibitors of RecQ-Like Dna Helicase 1 (RECQ1) | 240,000 tested, 0.54% active | Potency, µM (doses to about 57.3 µM), for the others: at the highest dose activity, negative = inhibition, hits mostly inhibitors | ATP-dependent DNA helicase Q1 (Homo sapiens), P46063 | RECQ1 DNA unwinding, red fluorescence kinetic read;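 also: plate controls were vehicle for no effect and no enzyme for full effect; nearly all actives have a fitted effect of over 30% in size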
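50 nM RECQ1T1 preincubated 15 min with compound in Tris pH 8.0 buffer with MgCl2, DTT, Tween-20 and 2.5 ug/ml poly(dI-dC); started with 200 nM TAMRA/BHQ-2 forked duplex and 2 mM ATP. Unwinding read as fluorescence (525/598 nm), two reads 2 h apart.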
TexasRed fluor: Total Fluorescence Counterscreen for Inhibitors of the Interaction of Thyroid Hormone Receptor and Steroid Receptor Coregulator 2; TRb/SRC2 Texas Red total fluorescence interference; Potency, µM (highest dose often 106 µM), inactives show top-dose fluorescence change, negative = quenching; AID 1479, 2009; 280,000 tested, 0.29% active; active = well fitted curve in either direction with a large enough effect; inconclusive = small, poorly fitted or top-dose-only effect
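Human TRβ ligand-binding domain (0.6 uM) and Texas Red SRC2 peptide (20 nM) in Tris buffer with 1 uM T3 and 5% DMSO were incubated with pinned compound for 5 hr at ambient temperature. Total fluorescence was computed as S + 2P (555/632 nm).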
BLM inh: qHTS Assay for Inhibitors of Bloom's syndrome helicase (BLM); RecQ-like DNA helicase BLM (Homo sapiens), P54132; recombinant BLM DNA unwinding, fluorescence dequenching; Potency, µM (series often up to 56.1 µM), without a hit: at the highest dose activity change, negative = inhibition, hits mostly inhibitors; 350,000 tested, 0.2% active; AID 2528, 2010;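 also: plate controls were vehicle for no effect and no enzyme for full effect; nearly all actives have a fitted effect of over 35% in size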
Target sequence (P54132 whole entry, looked up): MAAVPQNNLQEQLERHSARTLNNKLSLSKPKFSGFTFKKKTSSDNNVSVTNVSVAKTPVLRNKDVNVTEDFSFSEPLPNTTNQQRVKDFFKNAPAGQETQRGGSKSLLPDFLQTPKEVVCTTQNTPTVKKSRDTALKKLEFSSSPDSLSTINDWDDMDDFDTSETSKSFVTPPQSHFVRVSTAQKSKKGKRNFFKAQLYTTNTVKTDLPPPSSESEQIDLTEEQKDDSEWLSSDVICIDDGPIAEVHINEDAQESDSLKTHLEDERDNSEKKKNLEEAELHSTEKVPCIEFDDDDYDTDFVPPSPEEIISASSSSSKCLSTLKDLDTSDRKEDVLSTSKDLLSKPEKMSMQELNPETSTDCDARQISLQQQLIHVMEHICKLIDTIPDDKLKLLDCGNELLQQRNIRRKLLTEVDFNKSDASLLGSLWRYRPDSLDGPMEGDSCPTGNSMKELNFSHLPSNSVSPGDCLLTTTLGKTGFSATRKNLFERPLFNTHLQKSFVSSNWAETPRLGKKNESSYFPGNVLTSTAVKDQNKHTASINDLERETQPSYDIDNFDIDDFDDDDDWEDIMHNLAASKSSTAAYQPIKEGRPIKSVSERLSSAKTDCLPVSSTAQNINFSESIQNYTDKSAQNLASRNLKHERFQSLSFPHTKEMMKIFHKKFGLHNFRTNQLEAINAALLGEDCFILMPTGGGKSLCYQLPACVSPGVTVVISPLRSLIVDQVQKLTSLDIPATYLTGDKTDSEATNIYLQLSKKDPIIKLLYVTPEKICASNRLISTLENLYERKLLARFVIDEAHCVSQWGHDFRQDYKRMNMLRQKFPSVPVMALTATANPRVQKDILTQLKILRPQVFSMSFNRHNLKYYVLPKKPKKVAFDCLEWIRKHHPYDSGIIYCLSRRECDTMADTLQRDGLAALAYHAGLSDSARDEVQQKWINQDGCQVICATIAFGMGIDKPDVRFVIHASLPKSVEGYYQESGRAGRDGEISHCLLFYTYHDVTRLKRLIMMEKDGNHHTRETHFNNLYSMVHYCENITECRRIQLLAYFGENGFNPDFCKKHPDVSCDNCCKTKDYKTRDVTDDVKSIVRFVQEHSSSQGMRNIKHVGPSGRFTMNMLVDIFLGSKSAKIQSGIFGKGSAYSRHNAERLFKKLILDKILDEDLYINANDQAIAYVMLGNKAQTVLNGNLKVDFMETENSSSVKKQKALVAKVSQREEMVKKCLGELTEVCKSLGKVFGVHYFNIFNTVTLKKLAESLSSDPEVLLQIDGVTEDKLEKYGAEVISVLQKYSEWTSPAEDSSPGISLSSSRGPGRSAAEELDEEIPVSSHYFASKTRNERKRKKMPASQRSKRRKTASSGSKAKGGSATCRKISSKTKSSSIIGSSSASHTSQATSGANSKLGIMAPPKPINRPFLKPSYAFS
Numbers without * were called inactive; i = inactive; ? = inconclusive; / = not tested or not shown; ! = not active in a repeat; [ ] = another dose, or the depositor's remark. Hits are enriched below; roughly 0.64% of the tested compounds scored in any of these assays. Unless noted, calls follow the shape of the dose curve; as a rule, active = well fitted curve in the direction sought with a large enough effect; inconclusive = small, poorly fitted or top-dose-only effect, or another doubt; inactive = no such curve, though single readings can be large; an effect the other way counts as inactive or inconclusive. Unless noted, % is scaled to controls: 0 for no effect and ±100 for the full control effect; potency is read from the fitted curve at half-maximal effect.

SMILES | TRb SRC2 PPI | RECQ1 helicase | TexasRed fluor | BLM inh
CSc1ccc(/C=N/NC(=O)c2ccc(C)c(C)c2)cc1 | 8% | 1% | 1% | 28µM*
CCOc1ccccc1CNC(=O)CN1C(=O)c2cccnc2Oc2ccc(C)cc21 | -13% | / | 22µM*[quencher] | 0%
C=CCN1C(=O)/C(=C/C=C2/N(CC)c3ccc(S(=O)(=O)N(C)C)cc3N2CC)SC1=S | 29% | 4µM* | ? | 10µM*
Cc1nn2c(=O)cc(COC(=O)c3ccc(NC(=O)CCc4ccccc4)cc3)nc2s1 | -5% | / | 0% | -9%
COc1cc(C(C)=O)ccc1COc1ccc(C(=O)OCC(=O)NC(C)(C)C)cc1OC | 11% | 0% | 9% | 0%
CCOC(=O)c1cccc(NC(=O)c2cn(-c3cccc(OC)c3)c(=O)c3ccccc23)c1 | 7% | / | 3% | 2%
CSc1nc2c(c(=O)[nH]1)C(c1cccc(F)c1F)CC(=O)N2 (centres undefined) | 0% | / | 6% | -2%
O=C(NCc1ccccc1)C(c1ccco1)N(C(=O)c1cnccn1)c1ccc(F)cc1 (centres undefined) | -17% | -2% | -1% | -7%
Cc1ccc(CN(Cc2ccco2)C(=O)COc2ccc(C(C)C)cc2)cc1 | ? | / | 0.0006µM*[quencher] | -8%
CCOc1ccc2nc(N3C(=O)/C(=C/c4ccc(Cl)cc4)NC3=S)sc2c1 | -2% | -11% | 1% | 28µM*
COc1ccc(NC(=O)CN(Cc2ccccc2)S(=O)(=O)c2ccc(C)cc2)cc1Cl | -11% | / | 6.3µM*[quencher] | -14%
Cc1cccc(NC(=O)CCN2CCN(c3ccccc3F)CC2)c1 | 3% | / | ? | -2%
COc1ccc(N2CC(NC(=O)c3ccc4c(c3)OCO4)CC2=O)cc1OC (centres undefined) | -5% | / | 0% | 1%
Cc1ccc(CNCc2ccccc2)s1 | -13% | / | 18µM*[quencher] | -1%
Cc1ccc(Cl)cc1N1CCN(C(=O)C2CCN(S(=O)(=O)c3cccc4nonc34)CC2)CC1 | 0% | / | 7.9µM*[quencher] | -9%
CCOc1cc(/C=C2\SC(=S)N(NC(=O)c3cccnc3)C2=O)ccc1O | ? | 18µM* | 16% | -7%
C=CCCCCCCCCCCCC | 3%[201 µM] | / | -4%[201 µM] | /
CCCNC(=O)Cn1c(=O)n(C)c2ccccc21 | 32µM* | 0% | 45µM*[fluorescent] | -4%
CC1=CC2C3CC(C=C3C)C2C1 (centres undefined) | 1%[201 µM] | / | -5%[201 µM] | /
Oc1c(C(c2ccc(Cl)cc2Cl)N2CCCC2)sc2nc(-c3ccco3)nn12 (centres undefined) | 2% | / | -2% | 0%
Cc1ccc(S(=O)(=O)/N=C/c2c(O)ccc3ccccc23)cc1 | / | / | / | -7%
CC1CCCC(C)N1C(=O)C1CCCCC1 (centres undefined) | -1% | ? | 1% | -1%
CCOc1ccc(-c2nonc2NC(=O)c2oc3cc(C)ccc3c2C)cc1 | 7% | / | -1% | -7%
CCc1ccc(C(=O)c2cn(CC(=O)Nc3ccc4c(c3)OCO4)c3ccc(OC)cc3c2=O)cc1 | 0% | / | -2% | 14µM*
COc1ccc(N2CCN(C(CNC(=O)C(=O)NCc3ccc(C)cc3)c3cccnc3)CC2)cc1 (centres undefined) | 1% | / | 6% | -2%
SMILES | TRb SRC2 PPI | RECQ1 helicase | TexasRed fluor | BLM inh
C/C(=N\Nc1ccc([N+](=O)[O-])cc1)c1ccc(N)cc1 | -27%[53 µM] | 6% | 0.32µM*[quencher] | -1%
CCc1ccc2occ(CC(=O)Nc3ccc(OC)c(Cl)c3)c2c1 | -17%[53 µM] | / | 0.089µM*[quencher] | -9%
CCc1oc(C(=O)O)cc1COC | 11% | -13% | 1% | 3%
CCSc1ncc(Cl)c(C(=O)Nc2nc3ccc(S(C)(=O)=O)cc3s2)n1 | -9%[53 µM] | / | 35µM*[quencher] | 4%
CC1=C(c2ccc(C)c(C)c2)S(=O)(=O)N=C1N1CCC(C(=O)N2CCCCC2)CC1 | -20% | / | 562µM*[quencher] | 4%
CC(CCO)Nc1nc2c(c(=O)n(C)c(=O)n2C)n1Cc1ccc(Br)cc1 (centres undefined) | -21% | / | 0.0071µM*[quencher] | -4%
CCC(=O)NC(=S)Nc1ccc(-c2nc3ccccc3s2)cc1 | 9% | -2% | 0% | -3%
O=c1c2ccccc2c(C=Nc2ccc(S(=O)(=O)N3CCCCC3)cc2)c(O)n1-c1ccc(Cl)cn1 | -12%[53 µM] | -7% | 35µM*[quencher] | -8%
CCc1nn(-c2ccccc2)c2nc(-c3ccccc3OC)c3cc(OC)c(OC)cc3c12 | -14% | / | 0.14µM*[quencher] | -8%
COc1c(-c2ccc(O)c(O)c2)oc2cc(O)cc(O)c2c1=O | -4% | 18µM*! | -3% | 11µM*!
CCCCOc1ccc(C(=O)N2CCN(CCc3ccncc3)CC2)cc1 | -11% | / | 6.3µM*[quencher] | 1%
COc1ccc(CCNC(=O)Cn2cc(C(=O)c3ccc(Cl)cc3)c(=O)c3ccc(C)nc32)cc1OC | 2% | / | -4% | -4%
CCC(NC(=O)NCc1ccccc1)(C(F)(F)F)C(F)(F)F | -18% | -3% | -4% | -1%
CCc1ccc(CN(Cc2ccco2)c2cnc(S(C)(=O)=O)nc2C(=O)Nc2ccccc2Cl)cc1 | -4% | / | 9% | -8%
Cc1ccc2nc(CN3CCN(S(=O)(=O)c4ccc(F)cc4)CC3)oc2c1 | -3% | / | -3% | -3%
Cc1[nH]c2c(ccc3cccnc32)c1C | 2% | 23% | -3% | 1%
CC(=O)OCCCNc1cc(SCc2ccco2)c2nonc2c1[N+](=O)[O-] | -3% | ? | -6% | -17%
COc1ccccc1NCc1nnc2n1CCCCC2 | -3% | / | -6% | -2%
CCOC(=O)c1c(S(=O)(=O)NCC(=O)N2CCN(c3cccc(Cl)c3)CC2)c(C)n(C)c1C | -23% | / | 0.35µM*[quencher] | 1%
COc1ccc(-c2nn(C)c3sc(C(=O)Nc4cc(OC)c(OC)c(OC)c4)cc23)cc1OC | 5% | / | -9% | 20µM*
CC(C)(c1cc(Br)c(O)c(Br)c1)c1cc(Br)c(O)c(Br)c1 | 0%[201 µM] | 22µM*! | 0%[201 µM] | /
Cc1ccc2nc(-c3ccc(NS(C)(=O)=O)cc3)cc(-c3ccccc3)c2c1 | / | -31% | / | -28%
Cc1cc(C(=O)COC(=O)CNS(=O)(=O)c2ccc3ccccc3c2)c(C)n1-c1ccccc1 | -11% | -8% | 200µM*[quencher] | -1%
Cn1c(=O)c(Nc2ccc(Cl)cc2)c2c3c(cccc31)C(=O)c1ccccc1-2 | -6% | 28µM* | 3% | -16%
O=c1c(O)cc(C2Oc3cc(O)cc(O)c3CC2O)cc2c(C3Oc4cc(O)cc(O)c4CC3O)cc(O)c(O)c12 (centres undefined) | 1% | 3.2µM* | 28µM*[quencher] | 28µM*
